Laboratory results reported in PubChem BioAssay (NCI).
Compounds without any hit were thinned out: in the full panel of roughly 83,000, 20% have a hit.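 Activity criterion: percent growth below 10, measured after cells in 96-well plates were exposed to a single compound concentration for 48 hours.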 Activity calls are given as the source filed them.

test system: NCI-H226 lung; test: NCI-60 one-dose screen, 48 h (100 = growth as untreated, 0 = no growth, -100 = all killed); details: 10 µM unless noted

Row | SMILES | growth
1 | CC[C@H](C)[C@H]1NC(=O)[C@@H](N[C@](C)(O)[C@@H](N)CC(C)C)[C@@H](C)OC(=O)[C@H](Cc2ccc(OC)cc2)N(C)C(=O)[C@@H]2CCCN2C(=O)[C@H](CC(C)C)NC(=O)[C@@H](C)C(=O)[C@H](C(C)C)OC(=O)C[C@@H]1O | -11.1% (active)
2 | CCNC(=O)C1CCCN1C(=O)C(CCCN=C(N)N)NC(=O)C(CC(C)C)NC(=O)C(CC(C)C)NC(=O)C(Cc1ccc(O)cc1)NC(=O)C(CO)NC(=O)C(Cc1c[nH]c2ccccc12)NC(=O)C(Cc1cnc[nH]1)NC(=O)C1CCC(=O)N1 (stereo not drawn) | 111% (inactive)
3 | COC(=O)c1cc(-c2cccs2)c(C#N)c(N)c1C#N | 101% (inactive)
4 | O=C1N=C(c2c(-c3[nH]c(=O)c4ccc(Br)cc4c3O)c(O)c3ccccc3c2O)C(=O)c2cc(Br)ccc21 | -30.4% (active)
5 | CC[C@]1(O)C[C@@H]2CN(Cc3c([nH]c4ccccc34)[C@@](C(=O)OC)(c3cc4c(cc3OC)N(C)[C@H]3[C@@](O)(C(=O)OC)[C@H](OC(C)=O)[C@]5(CC)[C@@H]6C[C@@H]6CN6CC[C@]43[C@@H]65)C2)C1 | 50.2% (inactive)
6 | CCOC(=O)[C@H](CSSc1ncnc2cc[nH]c12)NC(=O)[C@@H](C)c1ccc2cc(OC)ccc2c1 | 39.9% (inactive)
7 | Cc1nc(Nc2cccnc2)sc1C(=O)/C=C/c1ccc(F)cc1 | 55.7% (inactive)
8 | COc1ccc(C2=CC(c3ccc(Oc4ccnc5cc(Cl)ccc45)c(OC)c3)c3c(nc(OC)[nH]c3=O)N2)cc1 (stereo not drawn) | 88.9% (inactive)
